Out of some 5,500 compounds screened, about 2,000 (36%) were called active. About 18% were inconclusive and are not listed. No stated cut-off is given here; in the data, active means normalized growth mostly below about 0.91 (no sharp cut-off); inconclusive means no clear call, values can overlap the other calls; inactive means mostly above about 0.92. The list shows a part of the results.
Experiment: chemical genetic growth profiling, strain panel (AID 1159580);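 further: tested at 20 µM; growth read once vehicle control cultures reached saturation at 30 °C; 1 = growth at the plate median or of vehicle wells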
Conditions: growth OD

Measured: normalized growth

NC(C(=O)O)C(O)C(=O)O (stereo not drawn)
inactive: S. cerevisiae deletion strains, locus YJR066W, strain TOR1, stronger effect = lower value 0.994 | S. cerevisiae deletion strains, locus YJR075W, strain HOC1, stronger effect = lower value 1.01 | S. cerevisiae deletion strains, locus YKL009W, strain mrt4, stronger effect = lower value 1.02 | S. cerevisiae deletion strains, locus YKL068W, stronger effect = lower value 1.01 | S. cerevisiae deletion strains, locus YKL085W, strain MDH1 (second series), stronger effect = lower value 0.999 | S. cerevisiae deletion strains, locus YKL085W, strain MDH1, stronger effect = lower value 0.999 | S. cerevisiae deletion strains, locus YKL160W, strain elf1, stronger effect = lower value 0.974 | S. cerevisiae deletion strains, locus YKR001C, strain vps1, stronger effect = lower value 1.02 | S. cerevisiae deletion strains, locus YKR026C, strain gcn3, stronger effect = lower value 0.997 | S. cerevisiae deletion strains, locus YKR091W, strain srl3, stronger effect = lower value 0.984 | S. cerevisiae deletion strains, locus YLL001W, strain dnm1, stronger effect = lower value 0.987 | S. cerevisiae deletion strains, locus YLL026W, stronger effect = lower value 0.996 | S. cerevisiae deletion strains, locus YLL041C, strain sdh2, stronger effect = lower value 0.978 | S. cerevisiae deletion strains, locus YLR027C, strain aat2, stronger effect = lower value 0.998 | S. cerevisiae deletion strains, locus YLR039C, strain RIC1, stronger effect = lower value 1.02 | S. cerevisiae deletion strains, locus YLR058C, strain SHM2, stronger effect = lower value 1.01 | S. cerevisiae deletion strains, locus YLR102C, strain apc9, stronger effect = lower value 1.04 | S. cerevisiae deletion strains, locus YLR113W, strain HOG1, stronger effect = lower value 1.07 | S. cerevisiae deletion strains, locus YLR221C, strain rsa3, stronger effect = lower value 1.05 | S. cerevisiae deletion strains, locus YLR258W, strain gsy2, stronger effect = lower value 0.995 | S. cerevisiae deletion strains, locus YLR262C, strain YPT6 (second series), stronger effect = lower value 0.973 | S. cerevisiae deletion strains, locus YLR262C, strain YPT6, stronger effect = lower value 1.02 | S. cerevisiae deletion strains, locus YLR268W, strain sec22, stronger effect = lower value 1.07 | S. cerevisiae deletion strains, locus YLR320W, strain mms22, stronger effect = lower value 1.04 | S. cerevisiae deletion strains, locus YLR330W, strain CHS5, stronger effect = lower value 1.01 | S. cerevisiae deletion strains, locus YLR342W, strain FKS1 (second series), stronger effect = lower value 1 | S. cerevisiae deletion strains, locus YLR342W, strain FKS1, stronger effect = lower value 0.999 | S. cerevisiae deletion strains, locus YLR357W, strain rsc2, stronger effect = lower value 0.982 | S. cerevisiae deletion strains, locus YLR370C, strain arc18, stronger effect = lower value 0.988 | S. cerevisiae deletion strains, locus YLR371W, strain rom2, stronger effect = lower value 1.02 | S. cerevisiae deletion strains, locus YLR384C, strain iki3, stronger effect = lower value 0.981 | S. cerevisiae deletion strains, locus YLR418C, strain cdc73, stronger effect = lower value 1.03 | S. cerevisiae deletion strains, locus YML016C, strain PPZ1, stronger effect = lower value 1.01 | S. cerevisiae deletion strains, locus YML032C, strain rad52, stronger effect = lower value 1.02 | S. cerevisiae deletion strains, locus YML120C, strain ndi1, stronger effect = lower value 0.96 | S. cerevisiae deletion strains, locus YML124C, strain tub3, stronger effect = lower value 1.02 | S. cerevisiae deletion strains, locus YMR058W, strain fet3, stronger effect = lower value 0.99 | S. cerevisiae deletion strains, locus YMR078C, strain ctf18, stronger effect = lower value 1.04 | S. cerevisiae deletion strains, locus YMR125W, strain sto1, stronger effect = lower value 0.95 | S. cerevisiae deletion strains, locus YMR129W, stronger effect = lower value 1 | S. cerevisiae deletion strains, locus YMR205C, strain PFK2, stronger effect = lower value 0.966 | S. cerevisiae deletion strains, locus YMR223W, strain ubp8, stronger effect = lower value 1.03 | S. cerevisiae deletion strains, locus YMR231W, strain pep5, stronger effect = lower value 0.993 | S. cerevisiae deletion strains, locus YMR307W, strain GAS1, stronger effect = lower value 1.08 | S. cerevisiae deletion strains, locus YNL067W, strain RPL9B, stronger effect = lower value 1.01 | S. cerevisiae deletion strains, locus YNL071W, strain lat1, stronger effect = lower value 0.982 | S. cerevisiae deletion strains, locus YNL153C, strain GIM3, stronger effect = lower value 1.01 | S. cerevisiae deletion strains, locus YNL183C, strain NPR1, stronger effect = lower value 0.982 | S. cerevisiae deletion strains, locus YNL209W, strain ssb2, stronger effect = lower value 0.982 | S. cerevisiae deletion strains, locus YNL233W, strain BNI4, stronger effect = lower value 1.01 | S. cerevisiae deletion strains, locus YNL248C, strain rpa49, stronger effect = lower value 0.94 | S. cerevisiae deletion strains, locus YNL250W, strain rad50, stronger effect = lower value 1.05 | S. cerevisiae deletion strains, locus YNL271C, strain bni1, stronger effect = lower value 1.03 | S. cerevisiae deletion strains, locus YNL298W, strain CLA4, stronger effect = lower value 1.05 | S. cerevisiae deletion strains, locus YNL307C, strain MCK1, stronger effect = lower value 1.03 | S. cerevisiae deletion strains, locus YNL322C, strain KRE1 (second series), stronger effect = lower value 0.98 | S. cerevisiae deletion strains, locus YNR049C, strain mso1, stronger effect = lower value 0.981 | S. cerevisiae deletion strains, locus YNR052C, strain pop2, stronger effect = lower value 1.04 | S. cerevisiae deletion strains, locus YOL147C, strain pex11, stronger effect = lower value 1.02 | S. cerevisiae deletion strains, locus YOR001W, strain rrp6, stronger effect = lower value 1.01 | S. cerevisiae deletion strains, locus YOR061W, strain CKA2, stronger effect = lower value 1.01 | S. cerevisiae deletion strains, locus YOR069W, strain VPS5, stronger effect = lower value 1 | S. cerevisiae deletion strains, locus YOR070C, strain gyp1, stronger effect = lower value 1.03 | S. cerevisiae deletion strains, locus YOR080W, strain dia2, stronger effect = lower value 0.996 | S. cerevisiae deletion strains, locus YOR083W, strain WHI5, stronger effect = lower value 0.979 | S. cerevisiae deletion strains, locus YOR106W, strain vam3, stronger effect = lower value 0.956 | S. cerevisiae deletion strains, locus YOR136W, strain idh2, stronger effect = lower value 1.03 | S. cerevisiae deletion strains, locus YOR144C, strain elg1, stronger effect = lower value 1.02 | S. cerevisiae deletion strains, locus YOR184W, strain ser1, stronger effect = lower value 1.03 | S. cerevisiae deletion strains, locus YOR231W, strain MKK1, stronger effect = lower value 1.09 | S. cerevisiae deletion strains, locus YOR265W, strain rbl2, stronger effect = lower value 0.987 | S. cerevisiae deletion strains, locus YOR270C, strain vph1, stronger effect = lower value 1.01 | S. cerevisiae deletion strains, locus YOR290C, strain snf2, stronger effect = lower value 0.926 | S. cerevisiae deletion strains, locus YOR316C, strain cot1, stronger effect = lower value 1.02 | S. cerevisiae deletion strains, locus YPL051W, strain arl3, stronger effect = lower value 1 | S. cerevisiae deletion strains, locus YPL055C, strain LGE1, stronger effect = lower value 1.03 | S. cerevisiae deletion strains, locus YPL078C, strain atp4, stronger effect = lower value 0.949 | S. cerevisiae deletion strains, locus YPL106C, strain sse1, stronger effect = lower value 0.954 | S. cerevisiae deletion strains, locus YPL240C, strain hsp82, stronger effect = lower value 0.996 | S. cerevisiae deletion strains, locus YPL241C, strain CIN2, stronger effect = lower value 1 | S. cerevisiae deletion strains, locus YPL256C, strain CLN2, stronger effect = lower value 1.03 | S. cerevisiae deletion strains, locus YPR119W, strain clb2, stronger effect = lower value 1.02 | S. cerevisiae deletion strains, locus YPR141C, strain kar3, stronger effect = lower value 1.02 | S. cerevisiae deletion strains, locus YPR163C, strain tif3, stronger effect = lower value 1.03 | S. cerevisiae deletion strains, locus YPR167C, strain met16, stronger effect = lower value 1.02 | S. cerevisiae deletion strains, strain wtn01, stronger effect = lower value 1.03 | S. cerevisiae strains, strain wild type, stronger effect = lower value 1.01
active: S. cerevisiae deletion strains, locus YOL012C, strain htz1 1.88 [resistant]

Source: PubChem BioAssay AID1159580 (chemical genetic matrix, 2015)
